Key:
Assay in all cases: PBM binding z-score (relative to random genomic background probes); higher = stronger binding; sequences stand for … in GC…GCGATTGACAGCGTAGAATGAAGG
[1] = test system: RARb homodimer (NR concentration 270 nM)
Outline: (§1)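 On custom Agilent 4×180K arrays, double-stranded probes with 34-nt variable regions carried direct-repeat seeds, single-nucleotide variants, half-site ablations or random human genomic background. Ligand-free nuclear receptor dimers were applied for 1 h, and binding was read with antibodies against each partner (one per run). Binding z-scores come from regression-normalized fluorescence, with the random background probes as reference.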

[2] = test system: RARg:RXRa (NR concentration 270 nM, RXRa partner concentration 90 nM)
Outline: as §1

[3] = test system: RARg homodimer (NR concentration 270 nM)
Outline: as §1

[4] = test system: RXRa DBDmut IVT, anti-RXR (DBD mutation: RXRa K156A/R161A, NR concentration 90 nM)
Outline: as §1

[5] = test system: RXRa homodimer (NR concentration 180 nM)
Outline: as §1

[6] = test system: THRa:RXRa (NR concentration 90 nM, RXRa partner concentration 90 nM)
Outline: as §1

[7] = test system: THRa homodimer (NR concentration 90 nM)
Outline: as §1

[8] = test system: VDR homodimer (NR concentration 270 nM)
Outline: as §1

| Sequence | PBM binding z-score [1] | PBM binding z-score [2] | PBM binding z-score [3] | PBM binding z-score [4] | PBM binding z-score [5] | PBM binding z-score [6] | PBM binding z-score [7] | PBM binding z-score [8] |
| --- | --- | --- | --- | --- | --- | --- | --- | --- |
| CCTATTAGTTCACCATAAGGGCAACCGAAGCTCG | 3.48 | 4.31 | 2.61 | 2.82 | 1.69 | 3.37 | 1.73 | 2.41 |
| CGTCCAAGGTCACAGGTCAGTGAAGAGATGACGG | 5.03 | 6.75 | 7.51 | 3.42 | 7.67 | 4.36 | 3.28 | 2.75 |
| ACTATTAGTTTAGACGAGGGCAACCGATAGGTTG | 1.49 | 0.78 | 1.15 | 0.931 | 0.581 | 2.5 | 0.435 | 1.65 |
| ACTTACGGGTCAACGAGGTTATAGCCCGCGTATA | 3.68 | 5.54 | 4.99 | 2.37 | 6.11 | 3.97 | 1.14 | 3.48 |
| CAAGCTAGGTCAAGGTCAAAGTCGGTTTGTGCCA | 4.92 | 6.04 | 6.71 | 2.89 | 5.73 | 4.39 | 3.51 | 4.44 |
| CAGCCTAGGTCCGGGCCAGTATAGGAGGAACGTT | -0.676 | -0.685 | -0.755 | -1.37 | -0.779 | -0.819 | -1.03 | -0.835 |
| CGTCCAAGGTAAAGGTCAGTGAAAGAGACTCGAA | 4.43 | 4.58 | 5.49 | 0.687 | 4.48 | 3.2 | 0.7 | 0.765 |
